Source: the supplement of paper PMC13380429

Tested on: Vero E6 infected with SARS-CoV-2
Assay: inhibition of SARS-CoV-2 cytopathic effect; higher = more antiviral protection, active = above 15
Conditions: 833.33 nM; 48 h

Compound	inhibition of SARS-CoV-2 cytopathic effect
COc1ccccc1N1CCN(CCCCNC(=O)c2ccc(-c3ccc(C(C)=O)cc3)cc2)CC1	-6.69% (inactive)
Cc1ccc(C(=O)N(CCCN)[C@@H](c2nc3cc(Cl)ccc3c(=O)n2Cc2ccccc2)C(C)C)cc1 [ispinesib]	-2.99% (inactive)
CCCCCCNC(=O)n1cc(F)c(=O)[nH]c1=O [Carmofur]	1.65% (inactive)
CN1CCN(CCCN2c3ccccc3Sc3ccc(S(=O)(=O)N(C)C)cc32)CC1 [thioproperazine]	0.03% (inactive)
CC1(C)OC(=O)NC1=O [dimethadione]	0.78% (inactive)
CN(C(=O)c1c(O)c2ccccc2n(C)c1=O)c1ccccc1 [roquinimex]	-0.21% (inactive)
COc1ccc(CC2NCCc3cc(OC)c(OC)cc32)cc1OC (stereo not given) [tetrahydropapaverine]	-3.46% (inactive)
O=C(Nc1nc2cccc(-c3ccc(CN4CCS(=O)(=O)CC4)cc3)n2n1)C1CC1 [filgotinib]	3.84% (inactive)
C=CCSCC1Nc2cc(Cl)c(S(N)(=O)=O)cc2S(=O)(=O)N1 (stereo not given) [althiazide]	-0.46% (inactive)
Cc1c(Cl)cccc1S(=O)(=O)Nc1nc(NCCc2ccccc2)nc2c1CN(Cc1ccccc1)CC2	0.89% (inactive)
O=C(Nc1ccc(S(=O)(=O)C(F)(F)F)cc1)C1=CCN(c2ncccc2C(F)(F)F)CC1	-0.34% (inactive)
CCC(=O)NO	1.39% (inactive)
CCCCCCCCCCCCCCOC(=O)c1cccnc1 [myristyl-nicotinate]	1.76% (inactive)
CCOC(=O)[C@H]1O[C@@H]1C(=O)N[C@@H](CC(C)C)C(=O)NCCC(C)C [aloxistatin]	-0.54% (inactive)
CCc1cc(-c2[nH]nc(C)c2-c2ccc3c(c2)OCCO3)c(O)cc1O	-1.82% (inactive)
CC1(C)Oc2ccc(C#N)cc2[C@@H](N2CCCC2=O)[C@@H]1O [levcromakalim]	1.22% (inactive)
CC1(C)[C@@H](OC(=O)CCC(=O)O)CC[C@]2(C)[C@H]3C(=O)C=C4[C@@H]5C[C@@](C)(C(=O)O)CC[C@]5(C)CC[C@@]4(C)[C@]3(C)CC[C@@H]12	1.74% (inactive)
CC(C)C[C@H](NC(=O)[C@@H](O)[C@H](N)Cc1ccccc1)C(=O)O [ubenimex]	0.25% (inactive)
Nc1ncnc2c1C(=O)N(c1ccc([C@H]3CC[C@H](CC(=O)O)CC3)cc1)CCO2	5.58% (inactive)
OCc1c[nH]c2ccccc12 [indole-3-carbinol]	-0.69% (inactive)

Compound	inhibition of SARS-CoV-2 cytopathic effect
CCCCCCCCCCCCCCCC(=O)O[C@@H]1[C@@H](O)[C@@H](O)[C@@H]([C@H](NC(=O)[C@@H]2C[C@@H](CCC)CN2C)[C@H](C)Cl)O[C@@H]1SC [clindamycin-palmitate]	-0.74% (inactive)
Cc1ccccc1N1CCN(S(=O)(=O)C[C@]23CC[C@H](C[C@@H]2NC(=O)[C@@H](N)CCS(C)(=O)=O)C3(C)C)CC1	1.11% (inactive)
Cc1nnc(NS(=O)(=O)c2ccc(N)cc2)s1 [sulfamethizole]	1.2% (inactive)
C[C@@H](NCCCc1cccc(C(F)(F)F)c1)c1cccc2ccccc12 [cinacalcet]	-2.27% (inactive)
CN(C)CCCCSC(=N)N	1.23% (inactive)
COc1ccc([C@@H]2CC(=O)c3c(O)cc(O[C@@H]4O[C@H](CO)[C@@H](O)[C@H](O)[C@H]4O[C@@H]4O[C@@H](C)[C@H](O)[C@@H](O)[C@H]4O)cc3O2)cc1O [neohesperidin]	-0.64% (inactive)
NC(=O)CC[C@H](N)C(=O)O [L-glutamine]	0.71% (inactive)
O=C1[C@H](CC[C@H](O)c2ccc(F)cc2)[C@@H](c2ccc(O)cc2)N1c1ccc(F)cc1 [ezetimibe]	2.19% (inactive)
COC(=O)Nc1nc2cc(SC(C)C)ccc2[nH]1 [methiazole]	2.73% (inactive)
Nc1nc(F)nc2c1ncn2[C@@H]1O[C@H](COP(=O)(O)O)[C@@H](O)[C@@H]1O [fludarabine-phosphate]	1.79% (inactive)
CCN1CCC[C@H]1CNC(=O)c1c(O)c(Cl)cc(Cl)c1OC [raclopride]	-2.68% (inactive)
COc1ccc(C2CC(c3ccccc3)=NN2c2ccc(S(N)(=O)=O)cc2)cc1 (stereo not given)	-2.57% (inactive)
Cc1ncc(CO)c(/C=N/NC(=O)c2ccncc2)c1O [pyridoxal-isonicotinoyl-hydrazone]	0.28% (inactive)
CNC[C@H](O)c1ccc(O)c(O)c1 [epinephrine]	0.24% (inactive)
Oc1ccc2ccccc2c1 [beta-naphthol]	5.34% (inactive)
O=C(O)C1=C(CSc2nnnn2CS(=O)(=O)O)CS[C@@H]2[C@H](NC(=O)[C@H](O)c3ccccc3)C(=O)N12 [Cefonicid (sodium)]	0.79% (inactive)
CC(C)NC(=N)NC(=N)Nc1ccc(Cl)cc1 [proguanil]	-1.01% (inactive)
CCCCC(=O)O[C@H]1CC[C@H]2[C@@H]3CCc4cc(O)ccc4[C@H]3CC[C@]12C	-1.92% (inactive)
CC(CN(C)C)C(C)(O)Cc1ccc(Cl)cc1 (stereo not given) [clobutinol]	-3.1% (inactive)
Cn1cc(C(=O)OCC2CCN(CCNS(C)(=O)=O)CC2)c2ccccc21	6.93% (inactive)
